In the supplement of paper PMC9897528 one finds growth inhibition data, which are given here for 14 molecules.

Unmarked numbers belong to inactive results.
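Note: conidia screened in RPMI 1640 medium under 5% CO2, growth read by spectrophotometer, medium with 0.5% DMSO serving as the untreated reference.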

The subject of the assay is Scedosporium aurantiacum CBS 136046. Briefly: growth inhibition relative to DMSO control (OD600); higher = more antifungal activity, active = 80 or more; extreme values may be limits of the assay. To be noted: 5 µM; 72 h; 37 °C.
For the molecule `CCCCCc1ccc(C(=O)NCCn2cc(CCCCCc3c[nH]c(N)n3)nn2)cc1`, the growth inhibition is 46%.

As for `N#C/C(=C1/SC[C@H](c2ccc(Cl)cc2Cl)S1)n1ccnc1`, the growth inhibition was 85.6% (active).

For the molecule `O=C(c1cc(O)nc2ccccc12)N1CCN(c2ccccc2)CC1`, the growth inhibition is 5.66%.

As to `CCNC(=O)Nc1cc(-c2ccccc2)c(-c2cncc(C(=O)O)c2)cn1`, the growth inhibition was 8.53%.

For `Cc1cc(CCCOc2c(C)cc(-c3noc(C(F)(F)F)n3)cc2C)on1`, the growth inhibition is 9.58%.

Consider `Nc1nc2c(ncn2COC(CO)CO)c(=O)[nH]1`, for which the growth inhibition is 11.1%.

With `CCc1c(O)nc2ccc(F)cc2c1OCC1CCC1`, the growth inhibition is 23.8%.

Take `Fc1ccc2c(/C=C/c3nnn[nH]3)c[nH]c2c1`: the growth inhibition is 4.45%.

`Cc1c(OCC(F)(F)F)ccnc1C[S+]([O-])c1nc2ccccc2[nH]1` (centres undefined): the growth inhibition is 39.8%.

`CN(C)CC(=O)Nc1ccc2[nH]c(=O)c3ccccc3c2c1`: the growth inhibition was 6.77%.

Regarding `O=P(O)(O)C(CCCc1cccc(Oc2ccccc2)c1)S(=O)(=O)O` (centres undefined), the growth inhibition was 2.84%.

Turning to `COC1CC2CCC(C)C(O)(O2)C(=O)C(=O)N2CCCCC2C(=O)OC(C(C)CC2CCC(OCCO)C(OC)C2)CC(=O)C(C)/C=C(\C)C(O)C(OC)C(=O)C(C)CC(C)/C=C/C=C/C=C/1C` (centres undefined), the growth inhibition is 10.9%.

Take `CO[C@@]1(NC(=O)Cc2cccs2)C(=O)N2C(C(=O)O)=C(COC(N)=O)CS[C@@H]21`: the growth inhibition is 20.8%.

Consider `CC(=O)N[C@H](C)C(=O)N[C@H](Cc1ccccc1)C(=O)O`, for which the growth inhibition was 10.8%.
